Parameters in all cases: scale not given: direction of the effect not stated beside the values
Assay [1] addresses Protein translocase subunit SecA (Escherichia coli (strain K12)) (UniProt P10408). The assay is described as follows: Assay to Identify E. coli SecA ATPase Inhibitors. It counts as functional. To be noted: 30 µM.
Assay [2] concerns the target T1, Ubiquitin-activating enzyme e1, putative (Leishmania donovani (strain BPK282A1)) (UniProt E9BSI1).
T1 sequence (whole entry): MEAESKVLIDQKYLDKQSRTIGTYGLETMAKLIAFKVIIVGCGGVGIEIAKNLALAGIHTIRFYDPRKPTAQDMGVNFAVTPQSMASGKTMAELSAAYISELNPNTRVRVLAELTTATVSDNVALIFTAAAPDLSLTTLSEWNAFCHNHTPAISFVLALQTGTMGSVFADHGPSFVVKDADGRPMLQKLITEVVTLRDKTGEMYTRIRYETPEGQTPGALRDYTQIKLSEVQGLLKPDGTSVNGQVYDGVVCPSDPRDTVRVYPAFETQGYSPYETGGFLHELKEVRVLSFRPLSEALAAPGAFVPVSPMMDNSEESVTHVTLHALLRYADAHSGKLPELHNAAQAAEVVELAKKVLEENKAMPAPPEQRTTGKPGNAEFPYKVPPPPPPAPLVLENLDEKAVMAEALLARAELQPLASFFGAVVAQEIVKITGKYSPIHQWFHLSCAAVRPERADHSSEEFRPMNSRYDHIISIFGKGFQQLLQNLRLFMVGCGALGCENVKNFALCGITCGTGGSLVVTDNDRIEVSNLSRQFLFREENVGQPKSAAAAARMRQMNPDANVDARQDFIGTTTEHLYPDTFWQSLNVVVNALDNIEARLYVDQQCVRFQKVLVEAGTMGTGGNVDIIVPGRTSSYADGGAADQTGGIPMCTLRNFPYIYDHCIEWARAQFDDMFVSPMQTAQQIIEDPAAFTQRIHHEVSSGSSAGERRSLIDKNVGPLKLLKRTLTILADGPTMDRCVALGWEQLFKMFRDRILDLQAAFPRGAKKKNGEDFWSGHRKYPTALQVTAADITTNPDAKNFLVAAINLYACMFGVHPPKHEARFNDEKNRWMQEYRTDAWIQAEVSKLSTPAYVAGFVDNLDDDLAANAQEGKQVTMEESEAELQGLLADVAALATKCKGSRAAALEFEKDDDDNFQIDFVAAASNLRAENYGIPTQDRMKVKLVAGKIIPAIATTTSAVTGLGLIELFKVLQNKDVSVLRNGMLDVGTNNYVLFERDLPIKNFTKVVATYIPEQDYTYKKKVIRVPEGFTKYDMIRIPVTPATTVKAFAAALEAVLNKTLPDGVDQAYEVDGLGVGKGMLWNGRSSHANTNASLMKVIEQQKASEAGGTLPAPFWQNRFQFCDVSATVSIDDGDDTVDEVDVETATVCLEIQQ
Put plainly: Leishmania donovani Ubiquitin Activating Enzyme (LdE1). It counts as functional. To be noted: 30 µM.

Assay [3] concerns the target Sialic acid-binding Ig-like lectin 9 (Homo sapiens) (UniProt Q9Y336). Put plainly: Hs-Siglec9 ALPHAscreen SOP 20170721. To be noted: 10 µM.
For a further assay, the system named is Trypanosoma cruzi. Put plainly: Trypanosoma cruzi phosphomannomutase and mannose-1-phosphate guanylyltransferase assay. The format is functional. To be noted: 10 µM.
The target in assay [4] is T2, Arginase-2, mitochondrial (Homo sapiens) (UniProt P78540).
T2 sequence (whole entry): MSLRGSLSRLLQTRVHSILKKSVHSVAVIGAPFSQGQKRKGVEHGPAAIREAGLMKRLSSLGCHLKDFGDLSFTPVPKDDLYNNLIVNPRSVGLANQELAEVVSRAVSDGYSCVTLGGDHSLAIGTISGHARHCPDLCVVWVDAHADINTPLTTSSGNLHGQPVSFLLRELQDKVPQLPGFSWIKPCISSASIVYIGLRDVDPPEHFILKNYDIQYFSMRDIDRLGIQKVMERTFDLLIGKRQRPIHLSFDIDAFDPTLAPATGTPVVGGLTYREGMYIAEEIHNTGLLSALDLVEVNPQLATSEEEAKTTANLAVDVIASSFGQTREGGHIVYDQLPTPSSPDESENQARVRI
Put plainly: in vitro enzyme assay to detect the production of urea directly proportional to the activity of Arginase II. Also: in the data most compounds retested in dose-response had high values. The format is functional. To be noted: 33.3 µM.

In assay [5] the target is T3, Proteasome subunit beta (Trypanosoma cruzi) (UniProt O96673).
T3 sequence (whole entry): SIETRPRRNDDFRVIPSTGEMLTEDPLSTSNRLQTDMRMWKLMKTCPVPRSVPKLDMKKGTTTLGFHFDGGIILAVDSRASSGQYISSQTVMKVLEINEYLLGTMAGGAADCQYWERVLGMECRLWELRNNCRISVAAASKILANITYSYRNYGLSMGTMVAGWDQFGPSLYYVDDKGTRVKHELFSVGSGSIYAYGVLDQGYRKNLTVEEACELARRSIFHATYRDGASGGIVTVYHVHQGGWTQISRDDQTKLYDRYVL
Put plainly: Trypanosoma cruzi proteasome chymotrypsin-like activity (TcProtChymo) assay. Also: in the data most compounds retested in dose-response had high values. To be noted: 9.37 µM. It counts as functional.

The species named for a further assay is Homo sapiens. Put plainly: To identify inhibition of the IFN signalling (Jak-Stat) pathway via expression of an eGFP reporter gene under the control of an IFN-stimulated response element (ISRE) containing MxA promoter. The format is functional. To be noted: 30 µM.
Assay [6] deals with T4, Tyrosyl-tRNA synthetase, putative (Trypanosoma cruzi (strain CL Brener)) (UniProt Q4DSP6).
T4 sequence (whole entry): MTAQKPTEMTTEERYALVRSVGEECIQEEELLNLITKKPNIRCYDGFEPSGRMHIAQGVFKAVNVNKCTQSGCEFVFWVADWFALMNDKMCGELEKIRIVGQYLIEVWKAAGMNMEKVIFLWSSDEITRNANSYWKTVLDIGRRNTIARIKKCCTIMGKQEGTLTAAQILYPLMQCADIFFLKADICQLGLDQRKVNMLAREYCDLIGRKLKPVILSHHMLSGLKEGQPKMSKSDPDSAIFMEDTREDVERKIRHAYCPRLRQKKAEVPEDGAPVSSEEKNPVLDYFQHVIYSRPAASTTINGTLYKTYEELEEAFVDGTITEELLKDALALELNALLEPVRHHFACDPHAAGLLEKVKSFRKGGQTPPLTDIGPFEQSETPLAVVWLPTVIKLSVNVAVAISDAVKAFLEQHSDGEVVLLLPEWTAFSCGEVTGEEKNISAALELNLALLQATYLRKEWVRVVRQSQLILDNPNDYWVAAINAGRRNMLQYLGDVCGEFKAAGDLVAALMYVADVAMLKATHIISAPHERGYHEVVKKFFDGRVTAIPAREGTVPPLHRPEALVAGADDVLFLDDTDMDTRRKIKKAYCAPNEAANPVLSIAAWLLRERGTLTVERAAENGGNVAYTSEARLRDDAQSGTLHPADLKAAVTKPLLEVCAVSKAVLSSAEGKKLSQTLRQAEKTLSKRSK
Put plainly: Trypanosoma cruzi tyrosyl tRNA synthetase (TcYRS) _High Tyrosine SOP. Also: in the data most compounds retested in dose-response had high values. It counts as functional. To be noted: 30 µM.

In assay [7] the target is T4, Tyrosyl-tRNA synthetase, putative (Trypanosoma cruzi (strain CL Brener)). Put plainly: Trypanosoma cruzi tyrosyl tRNA synthetase (TcYRS) SOP. It counts as functional. To be noted: 30 µM.
Assay [8] deals with Chromo domain-containing protein 1 (Saccharomyces cerevisiae (strain ATCC 204508 / S288c) (Baker's yeast)) (UniProt P32657). The assay is described as follows: ScCHD-1 Enzyme Inhibition Assay. Also: in the data most compounds retested in dose-response had high values. The format is functional. To be noted: 30 µM.
Chain of Chromo domain-containing protein 1 (Saccharomyces cerevisiae (strain ATCC 204508 / S288c) (Baker's yeast)) (P32657 whole entry, the tested form may be a part): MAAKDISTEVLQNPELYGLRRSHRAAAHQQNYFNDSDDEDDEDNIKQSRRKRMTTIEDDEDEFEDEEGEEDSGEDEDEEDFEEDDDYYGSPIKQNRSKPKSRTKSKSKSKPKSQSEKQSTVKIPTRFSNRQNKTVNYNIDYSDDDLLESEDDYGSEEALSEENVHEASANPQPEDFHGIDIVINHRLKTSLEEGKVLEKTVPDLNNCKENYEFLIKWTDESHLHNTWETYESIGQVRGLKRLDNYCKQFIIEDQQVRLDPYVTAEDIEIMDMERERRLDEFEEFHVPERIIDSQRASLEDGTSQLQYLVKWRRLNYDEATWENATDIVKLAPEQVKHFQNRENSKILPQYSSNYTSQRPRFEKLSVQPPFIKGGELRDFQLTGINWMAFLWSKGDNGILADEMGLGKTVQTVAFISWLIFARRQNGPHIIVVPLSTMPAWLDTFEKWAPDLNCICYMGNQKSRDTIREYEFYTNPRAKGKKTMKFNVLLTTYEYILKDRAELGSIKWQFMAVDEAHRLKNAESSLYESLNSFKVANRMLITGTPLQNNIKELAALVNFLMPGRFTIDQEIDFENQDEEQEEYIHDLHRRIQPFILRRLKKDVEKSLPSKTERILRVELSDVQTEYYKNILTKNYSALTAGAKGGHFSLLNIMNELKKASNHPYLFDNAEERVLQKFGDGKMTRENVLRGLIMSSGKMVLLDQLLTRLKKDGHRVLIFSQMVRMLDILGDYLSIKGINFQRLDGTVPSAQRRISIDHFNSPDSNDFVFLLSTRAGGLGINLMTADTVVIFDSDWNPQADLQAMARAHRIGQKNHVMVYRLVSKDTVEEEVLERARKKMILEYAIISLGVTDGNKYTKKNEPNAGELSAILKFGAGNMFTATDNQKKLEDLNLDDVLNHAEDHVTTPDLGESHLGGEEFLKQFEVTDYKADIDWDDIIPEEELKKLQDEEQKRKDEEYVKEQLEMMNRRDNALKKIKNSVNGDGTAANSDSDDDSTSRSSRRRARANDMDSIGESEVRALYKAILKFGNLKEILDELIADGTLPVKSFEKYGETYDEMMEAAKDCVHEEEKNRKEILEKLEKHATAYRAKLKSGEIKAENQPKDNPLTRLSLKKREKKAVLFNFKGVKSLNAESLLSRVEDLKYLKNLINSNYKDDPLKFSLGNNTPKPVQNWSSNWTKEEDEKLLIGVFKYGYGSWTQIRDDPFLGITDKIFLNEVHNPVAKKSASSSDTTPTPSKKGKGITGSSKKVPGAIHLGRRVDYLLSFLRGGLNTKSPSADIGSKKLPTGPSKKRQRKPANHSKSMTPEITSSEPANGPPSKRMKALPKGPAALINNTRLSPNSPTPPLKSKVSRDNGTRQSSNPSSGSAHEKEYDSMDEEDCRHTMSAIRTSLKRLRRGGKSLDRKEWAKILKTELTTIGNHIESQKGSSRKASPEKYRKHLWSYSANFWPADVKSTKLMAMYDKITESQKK

SMILES strings stand for the structures. For some assays here: Results with a measured potency or affinity are listed apart.

Chain of Protein translocase subunit SecA (Escherichia coli (strain K12)) (P10408 whole entry): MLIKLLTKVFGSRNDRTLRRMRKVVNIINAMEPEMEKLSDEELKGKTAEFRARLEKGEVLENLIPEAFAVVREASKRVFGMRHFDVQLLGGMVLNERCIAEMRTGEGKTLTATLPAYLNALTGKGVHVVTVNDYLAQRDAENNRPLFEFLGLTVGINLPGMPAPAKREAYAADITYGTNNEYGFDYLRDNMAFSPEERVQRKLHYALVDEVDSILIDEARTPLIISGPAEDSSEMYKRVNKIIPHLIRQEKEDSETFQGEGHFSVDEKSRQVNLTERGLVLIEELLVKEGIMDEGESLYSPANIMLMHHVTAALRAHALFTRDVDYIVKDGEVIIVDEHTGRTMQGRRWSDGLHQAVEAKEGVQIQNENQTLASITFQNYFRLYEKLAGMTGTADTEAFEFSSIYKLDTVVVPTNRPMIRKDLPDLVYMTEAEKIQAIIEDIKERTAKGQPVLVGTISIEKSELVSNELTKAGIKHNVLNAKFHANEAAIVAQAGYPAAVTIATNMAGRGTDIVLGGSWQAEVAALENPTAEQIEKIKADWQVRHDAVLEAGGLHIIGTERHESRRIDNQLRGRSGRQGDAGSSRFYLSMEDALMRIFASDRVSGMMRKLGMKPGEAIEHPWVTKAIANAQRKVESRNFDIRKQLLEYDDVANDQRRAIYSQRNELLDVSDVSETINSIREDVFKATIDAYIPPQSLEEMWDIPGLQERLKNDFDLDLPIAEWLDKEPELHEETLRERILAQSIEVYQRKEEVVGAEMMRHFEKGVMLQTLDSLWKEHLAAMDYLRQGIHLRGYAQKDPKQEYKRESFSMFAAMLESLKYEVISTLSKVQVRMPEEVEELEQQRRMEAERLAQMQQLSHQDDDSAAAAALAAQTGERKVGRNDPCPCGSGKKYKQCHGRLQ
Chain of Sialic acid-binding Ig-like lectin 9 (Homo sapiens) (Q9Y336 whole entry): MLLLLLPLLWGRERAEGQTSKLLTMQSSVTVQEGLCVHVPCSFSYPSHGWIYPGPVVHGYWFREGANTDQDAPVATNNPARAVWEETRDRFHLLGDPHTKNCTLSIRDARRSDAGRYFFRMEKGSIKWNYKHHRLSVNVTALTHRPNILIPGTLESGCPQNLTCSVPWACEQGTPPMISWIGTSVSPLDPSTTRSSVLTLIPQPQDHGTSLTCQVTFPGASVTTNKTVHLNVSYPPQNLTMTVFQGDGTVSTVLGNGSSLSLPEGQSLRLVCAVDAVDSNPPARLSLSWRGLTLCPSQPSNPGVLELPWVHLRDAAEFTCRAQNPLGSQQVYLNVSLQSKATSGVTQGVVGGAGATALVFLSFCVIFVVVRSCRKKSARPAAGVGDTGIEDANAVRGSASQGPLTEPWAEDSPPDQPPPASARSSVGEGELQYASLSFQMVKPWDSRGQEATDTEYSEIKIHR

For the molecule `Cc1cnn(CCNCc2nnc(C3CC3)o2)c1`, the Percent Effect was 2.37% in assay [1]; 26% in [2]; -7.5% in assay [3]; 0.746% in the assay on Trypanosoma cruzi; -8.4% in assay [4]; 16% in assay [5]. Besides, the Percent Effect in the assay listed under Homo sapiens is 32.1%; in assay [6], 6.86%; in assay [7], 28.2%; in assay [8], -8.53%.
Regarding `CN1CCCC2(CCN(C(=O)CCn3cncn3)C2)C1=O` (stereo not given), the Percent Effect in assay [1] is -9.37%; in assay [2], 2.7%; in assay [3], 4.1%; in the assay on Trypanosoma cruzi, 4.17%; in assay [4], 5.94%; in assay [5], 12%. Further, the Percent Effect in the assay filed under Homo sapiens was -0.496%; in [6], 4.79%; in [7], 19.5%; in [8], -0.366%.
On to `CN1CCN(C(=O)c2cccc(OCc3cscn3)c2)CC1`, for which the Percent Effect in assay [1] is -6.48%; in [2] it was 2.56%; in assay [3] it was -10.9%; in the assay on Trypanosoma cruzi it was -3.1%; in assay [4], -0.41%; in [5] it was -1.62%. Besides, the Percent Effect in the assay filed under Homo sapiens turned out to be 19.3%; in assay [6] it was 0.478%; in [7] it was 6.02%; in [8], 5.6%.
Consider `CNC(=O)C1(c2cnccn2)CCCN1C(=O)c1ccccc1OC` (stereo not given), for which the Percent Effect in assay [1] is 0.772%; in assay [2] it was 14.7%; in assay [3], -7.91%; in the assay with Trypanosoma cruzi it was -1.77%; in assay [4] it was -3.98%; in [5], 9.36%. For the same molecule, the Percent Effect is 17.4% in the assay filed under Homo sapiens, -2.12% in [6], 5% in assay [7] and -18.1% in [8].
As to `CC(C)c1ncc(S(C)(=O)=O)c(C2CCCNC2)n1` (stereo not given), the Percent Effect in assay [1] was -5.26%; in [2], 10.8%; in [3] it was 16.7%; in the assay on Trypanosoma cruzi it was 6.11%; in assay [4] it was 14.3%; in assay [5], 3.94%. Moreover, the Percent Effect in the assay listed under Homo sapiens was -1.56%; in assay [6] it was 6.92%; in assay [7], 17.1%; in assay [8] it was -3.61%.
As for `COc1ncc(C2(O)CCN(Cc3cccs3)CC2)c(OC)n1`, the Percent Effect in [1] is -5.49%; in [2], 22.7%; in assay [3], -1.28%; in the assay with Trypanosoma cruzi it was 2.76%; in [4], -3.54%; in [5], 11.2%. In addition, the Percent Effect in the assay listed under Homo sapiens was 4.21%; in [6] it was 8.47%; in [7], 20%; in assay [8], -25.5%.
In the case of `COCc1nc(C(=O)NS(=O)(=O)c2cc(F)ccc2F)cs1`, the Percent Effect in [1] was -3.64%; in assay [2], -2.56%; in assay [3], -5.81%; with Trypanosoma cruzi it was -1.41%; in assay [4], -1.64%; in assay [5], -0.939%. Further, the Percent Effect in the assay listed under Homo sapiens was 22.9%; in [6], -0.478%; in assay [7] it was -6.02%; in assay [8], 4.47%.
In the case of `Cc1nc(-c2cccc(C(=O)O)c2)cc(C2CCN(C(C)C)C2)n1` (stereo not given), the Percent Effect in assay [1] is -2.85%; in assay [2] it was 6.67%; in assay [3], 1.03%; in the assay with Trypanosoma cruzi, -1.18%; in assay [4], 4.87%; in assay [5], 9.69%. Besides, the Percent Effect in the assay filed under Homo sapiens is 1.3%; in [6], 6.35%; in assay [7], 17.5%; in assay [8], -15.1%.
`Cc1cc(N2CCC(Cc3ccccc3)CC2)nc(-c2ccncc2)n1`: the Percent Effect was -1.61% in [1]; -15.6% in assay [2]; 11% in [3]; 14.4% in the assay with Trypanosoma cruzi; -6.76% in assay [4]; -5.44% in assay [5]. Besides, the Percent Effect in the assay filed under Homo sapiens is -2.83%; in assay [6], 18.6%; in assay [7], 7.06%; in [8], 4.27%.
Turning to `Cc1cc(CNc2cc(Cl)ccc2Cl)no1`, the Percent Effect is -0.772% in assay [1]; 0% in [2]; 3.56% in assay [3]; 4.79% in the assay with Trypanosoma cruzi; 0% in assay [4]; 4.69% in [5]. The Percent Effect was 8.6% in the assay filed under Homo sapiens, -11% in assay [6], 6.02% in assay [7] and -0.0633% in [8].
As to `COC[C@@H]1CC[C@H]2[C@H](CCN2S(=O)(=O)c2cccc(C)c2)O1`, the Percent Effect is -1.1% in assay [1]; 6.49% in assay [2]; -6.71% in assay [3]; -4.38% in the assay on Trypanosoma cruzi; 2.43% in assay [4]; 16.1% in [5]. The Percent Effect is -2.75% in the assay filed under Homo sapiens, 0.526% in assay [6], 5.13% in assay [7] and -2.87% in assay [8].

The values are drawn from ChEMBL document CHEMBL3988442, “University of Dundee, Small-Polar-MMV Screening Library” (2021).
